This passage reports ETS1 binding intensity and RUNX1 binding intensity results from the supplement of paper PMC10681739.
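Wherever RUNX1 binding intensity (PBM fluorescence), RUNX1 alone is given: Full-length recombinant human RUNX1 bound to double-stranded 36-bp genomic probes on a high-density microarray, scored as Alexa488 fluorescence per spot via anti-RUNX1 antibody, median of four replicate spots.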

The target of the first test is T1, ETS1 (UniProt P14921).
T1 sequence: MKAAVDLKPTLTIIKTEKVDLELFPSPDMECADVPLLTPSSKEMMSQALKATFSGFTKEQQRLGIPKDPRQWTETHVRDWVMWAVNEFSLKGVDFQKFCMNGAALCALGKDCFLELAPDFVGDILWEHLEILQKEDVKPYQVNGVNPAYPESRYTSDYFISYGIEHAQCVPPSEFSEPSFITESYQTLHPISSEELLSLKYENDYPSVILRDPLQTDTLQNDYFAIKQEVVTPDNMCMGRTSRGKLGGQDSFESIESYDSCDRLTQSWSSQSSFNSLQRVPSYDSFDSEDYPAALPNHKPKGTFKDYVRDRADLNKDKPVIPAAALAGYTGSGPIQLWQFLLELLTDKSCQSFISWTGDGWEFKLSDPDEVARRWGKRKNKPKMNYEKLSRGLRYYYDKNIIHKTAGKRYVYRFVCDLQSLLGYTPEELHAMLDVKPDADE
The experiment in a line: ETS1 binding intensity (PBM fluorescence), ETS1 alone (arbitrary fluorescence units); higher = stronger binding. Conditions: ETS1 concentration 1 nM; RUNX1 concentration 0 nM.
ACAAAACAAACACATCCCCCAAACCGCCAAACTACA registered an ETS1 binding intensity of 606.

GCGCACTTCCGGGCTGGTGAACGCGGTGACGTCACC gave an ETS1 binding intensity of 1250.

With ACACCTCAGGCAGGATGTGGTAGGGGTTGCCCCAGA, the ETS1 binding intensity came to 3730.

ACAGACCAGGGGATTTCCTGTGGGTGGAGTCCTCAG displayed an ETS1 binding intensity of 859.

On to AGGCGGCAGGAAATGACCCCATCCCGCAGCCTGGGC, for which the ETS1 binding intensity came to 2480.

In turn, CCGAGCTTAACGACATCCTGCGGCTCAGCGTGGAGG displayed an ETS1 binding intensity of 435.

For the sequence GTATCACTTCCTGTTTTCCTCTGTGGCTTACTGCTG, the ETS1 binding intensity is 3310.

For ACAAGGAGGAAAAGGAAATGAACCACGAATAGCAAA, the ETS1 binding intensity was 1220.

As for AGGCCGCTTCCTCCCACATGAAACCGCAGGCTTCGG, the ETS1 binding intensity turned out to be 374.

TCTTTGAGAAGCGGATGTGGTAAACTTGCCTCTGTT gave an ETS1 binding intensity of 5970.

Sequence AGCGCCGGAAGTGTGTCTGCGTAAAACTGCGGCTCG showed an ETS1 binding intensity of 3490.

In turn, GGCTCGGTGCTGCTTCCTGTGTGGTCAGGATCACAG registered an ETS1 binding intensity of 1870.

AAGAGGAAGTCCCAAATTGCTTTTTAACCACCAACA yielded an ETS1 binding intensity of 522.

Take ACTTACAAAGGAAGTGACAGAACCACAGAAAAGACC: the ETS1 binding intensity turned out to be 1230.

For the sequence TACGTCACTTCCGGGCCGCCGTCCTGCGGGCAAGGG, the ETS1 binding intensity turned out to be 2570.

With AATGCCGGATATTGGTTCTGGTAAGCCACAAAAAAG, the ETS1 binding intensity was 1720.

In turn, GCTTCTGAGGAAGTGCGTTTTGTGGGTAGGTGGAGT had an ETS1 binding intensity of 706.

Turning to CGTTTCCTGTCTGGGACTGCGCCCACGCGGTCACGT, the ETS1 binding intensity is 725.

With AGATGCAGAACAGGAAGTGGTTTAGAAAGCCACTCT, the ETS1 binding intensity was found to be 8980.

In turn, TTGGTTGTTGCCAGAGGATGTGGGTTGGCGGGGGAG gave an ETS1 binding intensity of 1690.

The sequence GCCGCCTCTTCCTGTGTTGCAAACCACAGGTCCACC showed an ETS1 binding intensity of 1250.

For TTGTCACGTCCGGCACGCCGCGAACCGCAAGGAACC, the ETS1 binding intensity came to 571.

In turn, TTTCACTTCCGGCATGTTTTTCACCCACAGGGATAT registered an ETS1 binding intensity of 3910.

In turn, GGCTGGCCTAGGAACTTCCGCCACAAGTCCCGCCCC showed an ETS1 binding intensity of 1860.

On to GCGATCGGAGCGGAAGTGGAGCTACCGCCACCGCCG, for which the ETS1 binding intensity turned out to be 7540.

As for GCGAGCACTTCCGGTGTGTGAGCCTGCGGTTGCTAC, the ETS1 binding intensity is 7480.

GAGGGGTGGGGGAGGAAGGCTGCGGTTTCTGCTGGG had an ETS1 binding intensity of 390.

In turn, AGCGCCCCATCCCGCGGATGTGGTAAAGCTTCGCGC returned an ETS1 binding intensity of 658.

The sequence GGGGCTCCGCAGGAAGTAGGGCTCCCACAACTTTGC returned an ETS1 binding intensity of 2970.

Take GGCAGCAAGAAAGGAAATAGTGTGGTTGGGTGGAGA: the ETS1 binding intensity is 1050.

Consider ACCGGCCGAGCCAACTTCCGGCCGCAGAGGCTGCCG, for which the ETS1 binding intensity was 5830.

On to CCAGACCCGGCGGAACTACCGTGCCCACAAGGCAGC, for which the ETS1 binding intensity stood at 396.

Consider AACAAACCGGATGGGGTTGCCACCCGCAATCTTGTC, for which the ETS1 binding intensity amounted to 2030.

Take CGCCTCATTTCCTGTGCAACTGCGGTAAAAATAGGA: the ETS1 binding intensity was 1860.

GCGGGGACCCGGATGTGTGTGGTGGCGGCGGCCGAA displayed an ETS1 binding intensity of 3040.

GCCACAGCCGGAAGCAGGCTGACCACAAGTGCTAAG returned an ETS1 binding intensity of 1880.

With CTGTGAGGCGGAAGTGGCGGGCTCTGTGGGCGCAAG, the ETS1 binding intensity is 3860.

The sequence CCCAGGCTTCCGGGTTGAATATGTGGGCTGAGGCGA showed an ETS1 binding intensity of 455.

With GCAATGCCGCTACCGGAAGTGCGGGTCGCGCTCCCG, the ETS1 binding intensity stood at 26000.

Sequence CTCCACCGGATGCAGCAATGAAGGCCGCAGGAATGG had an ETS1 binding intensity of 3160.

The target in the next test is RUNX1 (UniProt Q01196). The experiment in a line: RUNX1 binding intensity (PBM fluorescence), RUNX1 alone (arbitrary fluorescence units); higher = stronger binding. Conditions: RUNX1 concentration 2 nM; ETS1 concentration 0 nM. The protocol: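 Cooperative gcPBM on 36-bp genomic probes with neighbouring ETS1 and RUNX1 sites. Recombinant human RUNX1 (2 nM) was incubated alone or with ETS1 (25 nM) and detected with anti-RUNX1 antibody plus Alexa488 secondary. Values are medians over 4 replicate spots; the RUNX1+ETS1 data were normalised to the RUNX1-only data. The probes sit in constant array flanks that are not printed.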
Sequence of RUNX1 (Q01196 whole entry): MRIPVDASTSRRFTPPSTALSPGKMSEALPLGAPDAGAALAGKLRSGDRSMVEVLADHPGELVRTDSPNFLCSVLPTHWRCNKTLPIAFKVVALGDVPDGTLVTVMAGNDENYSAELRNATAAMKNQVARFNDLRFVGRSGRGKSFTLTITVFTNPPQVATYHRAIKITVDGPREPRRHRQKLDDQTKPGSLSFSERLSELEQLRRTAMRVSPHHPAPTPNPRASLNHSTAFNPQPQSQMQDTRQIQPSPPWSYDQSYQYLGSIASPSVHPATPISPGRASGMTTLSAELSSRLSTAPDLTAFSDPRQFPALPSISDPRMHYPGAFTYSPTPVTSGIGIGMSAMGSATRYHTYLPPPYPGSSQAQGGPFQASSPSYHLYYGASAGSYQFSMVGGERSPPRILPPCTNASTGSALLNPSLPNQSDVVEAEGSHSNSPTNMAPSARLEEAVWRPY
Turning to ACAAAACAAACACATCCCCCAAACCGCCAAACTACA, the RUNX1 binding intensity was 1310.

With GCGCACTTCCGGGCTGGTGAACGCGGTGACGTCACC, the RUNX1 binding intensity was found to be 804.

For ACACCTCAGGCAGGATGTGGTAGGGGTTGCCCCAGA, the RUNX1 binding intensity stood at 1020.

As to ACAGACCAGGGGATTTCCTGTGGGTGGAGTCCTCAG, the RUNX1 binding intensity was 676.

Sequence AGGCGGCAGGAAATGACCCCATCCCGCAGCCTGGGC came in with an RUNX1 binding intensity of 806.

In turn, CCGAGCTTAACGACATCCTGCGGCTCAGCGTGGAGG gave an RUNX1 binding intensity of 792.

On to GTATCACTTCCTGTTTTCCTCTGTGGCTTACTGCTG, for which the RUNX1 binding intensity was determined as 1300.

Sequence ACAAGGAGGAAAAGGAAATGAACCACGAATAGCAAA displayed an RUNX1 binding intensity of 817.

AGGCCGCTTCCTCCCACATGAAACCGCAGGCTTCGG gave an RUNX1 binding intensity of 3590.

For TCTTTGAGAAGCGGATGTGGTAAACTTGCCTCTGTT, the RUNX1 binding intensity amounted to 801.

AGCGCCGGAAGTGTGTCTGCGTAAAACTGCGGCTCG: the RUNX1 binding intensity came out at 740.

Turning to GGCTCGGTGCTGCTTCCTGTGTGGTCAGGATCACAG, the RUNX1 binding intensity was found to be 846.

As to AAGAGGAAGTCCCAAATTGCTTTTTAACCACCAACA, the RUNX1 binding intensity was 849.

ACTTACAAAGGAAGTGACAGAACCACAGAAAAGACC: the RUNX1 binding intensity is 732.

For the sequence TACGTCACTTCCGGGCCGCCGTCCTGCGGGCAAGGG, the RUNX1 binding intensity is 799.

AATGCCGGATATTGGTTCTGGTAAGCCACAAAAAAG displayed an RUNX1 binding intensity of 836.

Regarding GCTTCTGAGGAAGTGCGTTTTGTGGGTAGGTGGAGT, the RUNX1 binding intensity is 792.

Consider CGTTTCCTGTCTGGGACTGCGCCCACGCGGTCACGT, for which the RUNX1 binding intensity came to 966.

Turning to AGATGCAGAACAGGAAGTGGTTTAGAAAGCCACTCT, the RUNX1 binding intensity came out at 827.

In turn, TTGGTTGTTGCCAGAGGATGTGGGTTGGCGGGGGAG came in with an RUNX1 binding intensity of 897.

As for GCCGCCTCTTCCTGTGTTGCAAACCACAGGTCCACC, the RUNX1 binding intensity came out at 1570.

In turn, TTGTCACGTCCGGCACGCCGCGAACCGCAAGGAACC gave an RUNX1 binding intensity of 1270.

Turning to TTTCACTTCCGGCATGTTTTTCACCCACAGGGATAT, the RUNX1 binding intensity was determined as 1130.

GGCTGGCCTAGGAACTTCCGCCACAAGTCCCGCCCC had an RUNX1 binding intensity of 822.

The sequence GCGATCGGAGCGGAAGTGGAGCTACCGCCACCGCCG returned an RUNX1 binding intensity of 819.

As to GCGAGCACTTCCGGTGTGTGAGCCTGCGGTTGCTAC, the RUNX1 binding intensity turned out to be 845.

As to GAGGGGTGGGGGAGGAAGGCTGCGGTTTCTGCTGGG, the RUNX1 binding intensity was 8430.

AGCGCCCCATCCCGCGGATGTGGTAAAGCTTCGCGC came in with an RUNX1 binding intensity of 788.

In turn, GGGGCTCCGCAGGAAGTAGGGCTCCCACAACTTTGC had an RUNX1 binding intensity of 664.

As to GGCAGCAAGAAAGGAAATAGTGTGGTTGGGTGGAGA, the RUNX1 binding intensity came to 846.

With ACCGGCCGAGCCAACTTCCGGCCGCAGAGGCTGCCG, the RUNX1 binding intensity came out at 756.

CCAGACCCGGCGGAACTACCGTGCCCACAAGGCAGC gave an RUNX1 binding intensity of 876.

Sequence AACAAACCGGATGGGGTTGCCACCCGCAATCTTGTC returned an RUNX1 binding intensity of 826.

On to CGCCTCATTTCCTGTGCAACTGCGGTAAAAATAGGA, for which the RUNX1 binding intensity stood at 1630.

In the case of GCGGGGACCCGGATGTGTGTGGTGGCGGCGGCCGAA, the RUNX1 binding intensity was found to be 700.

Consider GCCACAGCCGGAAGCAGGCTGACCACAAGTGCTAAG, for which the RUNX1 binding intensity is 1310.

For the sequence CTGTGAGGCGGAAGTGGCGGGCTCTGTGGGCGCAAG, the RUNX1 binding intensity came out at 703.

As to CCCAGGCTTCCGGGTTGAATATGTGGGCTGAGGCGA, the RUNX1 binding intensity came out at 819.

In the case of GCAATGCCGCTACCGGAAGTGCGGGTCGCGCTCCCG, the RUNX1 binding intensity was 749.

CTCCACCGGATGCAGCAATGAAGGCCGCAGGAATGG displayed an RUNX1 binding intensity of 712.
